This is a sample that favours compounds with a hit; in the whole collection about 4.1% have one here.
DAX1 inh-1: inhibits human nuclear receptor DAX1 | actives 0.99% (n = 340,000) | P51843 | inhibition, % at 6.75 µM | HEK293 Gal4-DAX1 luciferase reporter, luminescence;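 active means inhibition above the mean over all tested compounds plus 3 SD, cut at about 4.2% in these data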;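 further: 0% = DAX1-transfected cells with DMSO and 100% = empty-vector control cells with DMSO; inhibition shows as a rise in luminescence from relieved DAX1 repression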
Target sequence (P51843 207-470 limits assumed): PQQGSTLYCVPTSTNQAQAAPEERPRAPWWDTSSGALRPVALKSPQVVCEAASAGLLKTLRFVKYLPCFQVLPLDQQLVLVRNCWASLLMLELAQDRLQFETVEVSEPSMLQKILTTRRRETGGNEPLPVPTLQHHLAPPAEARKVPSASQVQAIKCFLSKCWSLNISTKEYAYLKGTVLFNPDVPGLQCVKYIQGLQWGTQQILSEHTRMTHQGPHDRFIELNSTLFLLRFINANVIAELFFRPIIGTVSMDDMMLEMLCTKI
PolyA inhibitor: yeast polyadenylation inhibition; AID 1875; S. cerevisiae SKY197-pL101 polyadenylation reporter, beta-gal luminescence; efflux-impaired pdr1/pdr3 knockout yeast; score 100 = 6 SD above DMSO; activity score, % at 12 µM; actives 0.02% (n = 300,000);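 active means lowest replicate activity score at least 50, where 100 means six control SD above control mean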;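 further: yeast exposed to compound for 9 h at 30 °C; higher score means more reporter readthrough which indicates perturbed polyadenylation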
hcDAF-12 act: activators of H. contortus DAF-12 nuclear receptor; HEK293 hcDAF-12 lit1-tk-luc reporter, luminescence; 0% DMSO, 100% Δ7-dafachronic acid; activation, % at 6.8 µM; actives 1.4% (n = 370,000); AID 652067;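 active means activation above the mean of all tested compounds plus 3 SD, cut at about 5.5% in these data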;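 further: 100% = response to 3 µM Δ7-dafachronic acid high control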
hgDAF-12 ag: agonists of H. glycines DAF-12 nuclear receptor | HEK293 GAL4-hgDAF12 UAS-luciferase reporter, agonist luminescence; normalized to butyrate control | activation, % at 6.8 µM | actives 1.8% (n = 370,000) | AID 687014;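 active means activation above a cutoff set at the mean of all screened compounds plus 3 SD, cut at about 10% in these data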;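 further: 0% = DMSO wells and 100% = sodium butyrate wells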
ssDAF-12 act: S. stercoralis DAF-12 activation, primary screen | HEK293 ssDAF-12/GRIP1 lit1-tk-luc reporter, luminescence; % of 3 µM dafachronic acid response | activation, % at 6.8 µM | actives 1% (n = 370,000) | AID 652126;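 active means activation above the mean over all tested compounds plus 3 SD, cut at about 0.9% in these data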;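 further: 0% = DMSO-only wells and 100% = 3 µM delta7-dafachronic acid wells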
DAX1 inh-2: inhibitors of DAX1 repression of SF-1 activated StAR promoter; HEK293T StAR-luciferase reporter, SF-1/DAX-1 repression relief; inhibition, % at 6.8 µM; actives 1.1% (n = 370,000);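 active means inhibition above the mean over all tested compounds plus 3 SD, cut at about 3.6% in these data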;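 further: 0% = DAX-1 cells with DMSO and 100% = cells lacking DAX-1 with DMSO; higher inhibition means more luminescence from relief of DAX-1 repression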
Active calls of the source: *; . = not tested or not shown.

SMILES	DAX1 inh-1	PolyA inhibitor	hcDAF-12 act	hgDAF-12 ag	ssDAF-12 act	DAX1 inh-2
CC(C(=O)NC1CCCc2ccccc21)N1CCN(Cc2ccc3c(c2)OCO3)CC1 (stereo not given)	-0.5	-1.6	2.1	0.4	1.0*	-0.1
CC(OC(=O)c1cccnc1Cl)C(=O)Nc1ccc2c(c1)OCCO2 (stereo not given)	-1.2	2.3	-1.2	-0.9	-1.2	-0.5
COC(=O)[C@H](C)N(CCc1cn(Cc2ccccc2)nn1)S(=O)(=O)c1ccccc1Br	.	.	-2.9	-3.0	-2.0	0.1
CC(=O)Nc1ccc(Cl)cc1C(=O)O	0.7	7.2	-0.3	0.1	0.9*	0.3
COC(=O)C1CN(Cc2ccccc2)CCS(=O)(=O)N1Cc1cn(Cc2ccc(F)cc2)nn1 (stereo not given)	.	.	-0.9	1.0	-1.1	-0.2
Cc1ccccc1NC(=O)N1CCCC(c2nc(-c3ccc(F)cc3)no2)C1 (stereo not given)	-0.2	-17.2	-1.0	3.4	-1.6	0.6
O=C(CCn1cccc1)N1CCc2ccccc21	0.4	12.2	-1.0	3.5	-1.0	1.6
COc1ccc(CC(=O)Nc2cccc(-c3cn4ccccc4n3)c2)cc1	5.4*	-3.1	-0.3	1.1	-2.0	-0.4
NC(=O)C1CCN(C(=O)Nc2csc3ccccc23)CC1	.	6.5	2.0	1.4	1.0*	-0.1
CC1(C)Cc2c(cnn2-c2ccc(F)cc2)C(NC(=O)C(C)(C)O)C1 (stereo not given)	1.0	17.2	0.4	1.6	-0.8	0.1
O=C(c1cc(-c2cccc(Cl)c2)on1)N1CCOCC1	-0.1	8.2	0.9	11.0*	0.7	0.6
C=CCN(C(=O)CNC(=O)c1ccco1)C(C(=O)NC1CCCC1)c1cccs1 (stereo not given)	1.4	10.5	-2.2	-4.4	-1.8	0.8
CC(OC(=O)c1cccnc1SCc1cc(=O)n2ccccc2n1)c1ccccn1 (stereo not given)	1.2	-3.4	3.3	-1.3	-0.6	-0.2
CCCCCCCCN1C(=O)[C@@H](CC(=O)NCc2ccc(OC)c(OC)c2)C[C@@]2(C(=O)OC)C1=C[C@H](C(C)C)O[C@@H]2C1CC1	.	.	-2.3	1.9	-1.9	-0.3
O=c1[nH]c(/C(Cl)=C/c2cccc(F)c2)nc2cc(C(F)(F)F)ccc12	-0.6	2.6	-0.7	-3.0	-0.9	1.0
O=C(N/N=C\c1ccc(F)cc1)c1csnn1	2.5	-1.4	1.4	13.1*	-0.7	2.0
Cn1c(O)c(C2=c3ccccc3=NC2=O)[nH]c1=S	0.5	-33.6	4.6	1.0	1.2*	0.1
O=C(Nc1ccc(NC(=O)C23CC4CC(CC(C4)C2)C3)cn1)c1ccco1	3.3	-9.8	3.2	10.8*	0.8	1.4
COc1cccc2sc3ccc(C#CC4(N)CCCCC4)cc3c(=O)c12	1.6	2.1	0.4	2.2	-0.5	0.2
O=C(N/N=C\c1ccccc1)c1ccccc1-n1cccc1	1.8	18.7	4.0	3.3	1.2*	-0.6
COc1ccc2c(c1)c1nnc(SCC(=O)NC3CC3)nc1n2C	0.7	-9.0	4.0	0.1	1.7*	-0.1
O=C(NCc1cccnc1)c1nn2cccnc2c1Cl	5.0*	9.0	1.1	1.1	-1.4	0.9
COc1cc(C2Nc3ccccc3C(=O)N2c2ccc3c(c2)OCCO3)ccc1OCC(C)C (stereo not given)	-2.8	-1.6	5.2	11.5*	0.0	2.4
COc1cc(Cl)ccc1OCc1cc(C(=O)N2CCN(C)CC2)no1	0.2	-9.4	0.7	-2.3	-0.5	0.1
CC1(C)Cc2c(cnn2-c2ccc(F)cc2)C(NC(=O)C2CCC2)C1 (stereo not given)	-0.1	-5.5	0.2	-0.9	-0.9	4.3*
N#C/C(=C\c1cccnc1)c1ccccn1	3.1	-11.1	-0.1	2.8	-1.0	0.3
O=C(Nc1ccc(C(=O)O)cc1)/C(=C\c1ccc([N+](=O)[O-])cc1)NC(=O)c1ccco1	4.3*	.	0.3	-2.2	-1.2	-0.3
CC1CCN(c2ccc(C(=O)O)cc2NS(=O)(=O)c2ccc(F)cc2)CC1	.	.	-2.1	-0.8	-0.9	-0.4

Screening data as filed in PubChem.
